In ChEMBL document CHEMBL4513216, “Probing the Open Global Health Chemical Diversity Library for Multistage-Active Starting Points for Next-Generation Antimalarials” (ACS Infect Dis, 2020) one finds INHIBITION data, which are given here for 107 compounds.

About 2,100 (3.2%) of roughly 65,000 compounds showed an effect of 50% or more. The median lay at about -52%. For the sample, strong results were picked, then their nearest neighbours and some compounds at random.

This test relates to Plasmodium falciparum. The experiment in a line: Screen against P. falciparum Asexual Blood Stage (ABS), at 5uM. The test is classed as functional, Dd2. The settings on record: tested at 5 uM.
For `Cc1ccnn1CCC(=O)N1C[C@@H]2CC[C@H]1CN(CC(=O)N(C)C)C2`, the INHIBITION is reported as -46.9%.

`CCN1CCN(C(=O)CCc2c(C)noc2Cl)CC1`: the INHIBITION came to 1.06%. The result for `Oc1cc(CCC2CCCCN2)cc(-c2ccncc2)c1` (configuration not stated) reads 67.5%. The result for `NC(=O)C(c1ccc(F)cc1)N1CCN(CCO)CC1` (configuration not stated) reads -133%. Regarding `CC(C1CCN(Cc2ccccc2OC(F)F)CC1)N1CCOCC1` (configuration not stated), the INHIBITION is listed as 9.39%.

As for `O=C1N(Cc2ccccc2F)CCCC12CCN(C1CCSCC1)C2` (configuration not stated), the INHIBITION was 34.2%. `Cc1cc(C)c(Cn2cncn2)cc1CN1CC[C@@H]2CC[C@H](C1)N2`: the INHIBITION was 13.3%. To `CN1CCS(=O)(=O)[C@@H]2CCN(C(=O)c3ccccc3)CC[C@@H]21` belongs -102%; to `COCC(=O)NCC1CCCN(Cc2cc3ccccc3[nH]2)C1` (configuration not stated), -18.1%.

As for `CNC(=O)c1nc(CN2CCOC(CCCC(C)C)C2)no1` (configuration not stated), the INHIBITION is -32%.

`CCOC(=O)C1CCN(c2cc(C(=O)N3CCOCC3)nc(C)n2)CC1`: the INHIBITION was -5.84%. To `Nc1nnnn1NCc1ccccc1C(F)(F)F` belongs -13.1%.

For the compound `Cc1ccc(-c2noc(CN3CCc4cncnc4C3)n2)cc1`, the INHIBITION stood at 59.7%. To `Cc1occc1C(=O)N1CCCC(c2nncn2C)C1` (configuration not stated) belongs -65.6%. The result for `Clc1cccc(Cl)c1CNCCOc1ccccn1` reads -77.7%; that for `CN(C)CC(C)(C)CN1CCC(c2ccnc(-c3cccc(O)c3)c2)C1` (configuration not stated), 69.5%. To `Cc1nc(C2CCCNC2)cc(N(C)CCc2cn[nH]c2)n1` (configuration not stated) belongs -151%. For `Cc1ccc(CNC(=O)Cn2nc(-c3ccc(F)cc3)oc2=O)cc1F`, the INHIBITION was determined as 55.6%. The result for `Cc1cc(C)c(CNC(=O)NCC2CCCO2)c(=O)[nH]1` (configuration not stated) reads -64.8%. In the case of `COC(=O)C(c1cc(F)ccc1F)N(C)C(=O)c1cnc(C)cn1` (configuration not stated), the INHIBITION is -85.1%.

For the compound `Cc1ccc(CC(=O)NCC(O)c2cccc(C(F)(F)F)c2)cn1` (configuration not stated), the INHIBITION was -58.1%. The result for `CSc1cccc(NC(=O)N2CCC3(CCC(=O)N(C4CC4)C3)CC2)c1` reads -19.6%. As to `O=C(NCCc1ccn(-c2ccccc2)n1)N1CCCC(CO)C1` (configuration not stated), the INHIBITION is -78.9%. To `CCNC(=O)[C@@H]1C[C@H](N)CN1c1cc(C(F)(F)F)nc(N2CCCC2)n1` belongs 54.7%.

As to `COC(=O)c1ccc(-c2noc(CN(CCO)Cc3cccs3)n2)cc1`, the INHIBITION is recorded as -63.8%. On to `CSCCNc1ccc(C(=O)N(C)Cc2ccc3ccccc3n2)cn1`, for which the INHIBITION is -73.9%. The result for `O=C(CN1CCN(C(=O)c2cccc(-c3ccoc3)c2)CC1)C1CC1` reads -3.7%; that for `COc1ccc(C[C@H]2CN(Cc3ccoc3)CC[C@@H]2OC)cc1`, 64.8%; that for `Cn1cc(CN2CCC3(CC2)CCN(Cc2ccccn2)CC3)cn1`, -19.8%. With `Cn1cc(CN2C[C@@H]3COC[C@]3(COCC3CC3)C2)cn1`, the INHIBITION is given as -11.4%.

For the compound `Fc1cccc(Cl)c1Cn1ncnc1CSCCN1CCCC1`, the INHIBITION is recorded as 61.7%. To `CC(C)N1CCC(CNC(=O)COc2ccc(F)cc2F)C1` (configuration not stated) belongs 53.3%. To `Cc1c(Cl)cccc1S(=O)(=O)N1CCC(S(=O)(=O)c2nncn2C)CC1` belongs -68.7%; to `COc1ccc2c(c1)C(NCCc1ncc(C)s1)CCCO2` (configuration not stated), -31.7%; to `COCC1CC2(CCN(Cc3ccoc3)CC2)CN1Cc1ccccn1` (configuration not stated), 57.2%.

Turning to `CC(C)C(=O)N1CCC(C2C(=O)Nc3ccccc32)CC1` (configuration not stated), the INHIBITION was -81.3%. To `CCO[C@H]1C[C@@H](O)C12CCN(C1Cc3ccccc3C1)CC2` belongs -26.8%. The result for `CC(=O)N1CCN(C(=O)CN2CCCC2c2c(C)nn(C)c2C)CC1` (configuration not stated) reads -90.6%; that for `CCN(CC)c1nc2ccsc2c(=O)n1CCC(=O)NCc1ccco1`, -83%; that for `CC(C)CC(=O)N(C)Cc1nc(C(F)(F)F)cs1`, -49.5%. The result for `c1cncc(-c2noc(CNCC3CCCN3c3cccnn3)n2)c1` (configuration not stated) reads -92.3%; that for `CC(O)CNCc1ccccc1C(F)(F)F` (configuration not stated), -46.2%.

As for `Cc1oc(C)c(C(=O)NCc2ccccn2)c1C`, the INHIBITION is recorded as -148%. The result for `COc1ccc(C(=O)N2Cc3cc(C)ccc3OCC2CN(C)C)cc1` (configuration not stated) reads 17.9%. On to `COCC1CC2(CCN(Cc3nccs3)CC2)CN1Cc1ccccn1` (configuration not stated), for which the INHIBITION is reported as 1.23%. To `COc1ccc(F)cc1CN1CCCC(c2cc(C(N)=O)[nH]n2)C1` (configuration not stated) belongs -14.1%; to `O=c1ccc2c([nH]1)CCC(NCc1ccc3c(c1)OCO3)C2` (configuration not stated), -104%.

For `CCOc1ccc(C(=O)N2CCCC2c2c(C)nn(C)c2Cl)cn1` (configuration not stated), the INHIBITION is listed as -37.6%.

In the case of `O=C(C1CC1)N1CC[C@H](c2nc3ccccc3o2)C1`, the INHIBITION was determined as 50.1%. To `COc1ccccc1C1(CNc2snc(Cl)c2C#N)CCOCC1` belongs 27%. With `O=C([C@@H]1C[C@@H]2CCN(CCc3ccccc3)C[C@H]2O1)N1CCCC1`, the INHIBITION is recorded as -35%. `CN(C)CC1CSCCCN1C(=O)Nc1ccc(C(C)(C)C)cc1` (configuration not stated): the INHIBITION is on record as -12.2%. To `COCc1ncn2c1CN(C(=O)c1cccc3cccnc13)CC2` belongs -90.6%; to `O=S(=O)(Cc1c(F)cccc1Cl)NCCCN1CCCCCC1`, 50.1%. For the compound `CC(C)c1cc(C2CCN(C(=O)Cn3nc4ccccc4n3)CC2)[nH]n1`, the INHIBITION is given as -107%.

Turning to `CC(O)CN1CCC(CNCc2ccccc2C(F)(F)F)CC1` (configuration not stated), the INHIBITION is 48.3%. To `OCCC1CN(c2nc(-c3cccnc3)nc3c2CCNCC3)CCO1` (configuration not stated) belongs -121%; to `CN(C)c1ccc(CNC2(c3ccc(F)cc3)CCOCC2)cc1F`, 28.8%; to `c1cnc(N2CCC3(CCN(CC4CCCC4)CC3)C2)nc1`, 43.8%. Regarding `CN(C)[C@@H]1CCN(S(=O)(=O)c2cn(C)cn2)[C@H]1Cc1cccnc1`, the INHIBITION came out at -57.5%.

For `c1ccc(OCc2ccncc2)c(CNC2CCc3ncnn3C2)c1` (configuration not stated), the INHIBITION is -32.4%. The result for `c1cnc(-c2nc(CN3CCCC(N4CCCC4)C3)cs2)nc1` (configuration not stated) reads 51.7%; that for `Cc1ccc(C(=O)NCc2cc(F)ccc2N2CCCN(C)CC2)o1`, 34.9%. The result for `OCC1(Cc2ccccc2F)CCCN(c2ccc3ccccc3n2)C1` (configuration not stated) reads -37.1%; that for `COc1ccc(CNC(Cn2cncn2)c2ccccc2)cc1C` (configuration not stated), -102%; that for `COc1ccc(Cn2c(C3CCNCC3)cc3cccnc32)cc1`, 66.9%. To `Fc1cccc(-c2nnn3c2COC(CNCc2ccsc2)C3)c1` (configuration not stated) belongs -82.8%.

As for `CCC(NC(=O)CN(C)Cc1ccc(C)o1)c1ccc(C)cc1` (configuration not stated), the INHIBITION was 50.9%. To `Cc1cc(C(=O)NCc2ccc(N3CCN(C)CC3)nc2)c(C)s1` belongs -56.2%; to `NC(=O)c1cc(C2CCCN(CCOc3ccc(F)cc3)C2)n[nH]1` (configuration not stated), 52.4%. The result for `CCS(=O)(=O)N[C@H]1CN(Cc2noc(COC)n2)C[C@@H]1C1CC1` reads -96.2%; that for `COc1cc(F)c(NC(=O)N(C)Cc2cc(C)on2)cc1F`, -69.1%.

On to `CCS(=O)(=O)c1ncc(CN(C)C)n1Cc1ccccc1`, for which the INHIBITION is recorded as -37.3%. The result for `CCCC(NC(=O)c1ccc(OC)cc1C)c1nnn[nH]1` (configuration not stated) reads -54.4%; that for `CC(C)C(=O)NCCc1nc(-c2ccncc2)n[nH]1`, -11.5%; that for `COc1cccc(CN2CCCC2c2cccc(F)c2)c1OC` (configuration not stated), 55.4%.

For `CCc1cc(N2CCS(=O)(=O)CC2)n2nc(C)c(C)c2n1`, the INHIBITION was -16.5%. The result for `Cc1noc(C)c1CNC(=O)N1CCC(OCC2CC2)CC1` reads -65.8%; that for `COCc1cccc(CNCc2c(C(C)C)nn(C)c2N(C)C)c1`, 36.5%. To `Cc1nnc(N2C[C@@H](OCCCn3cccn3)[C@H]3OCCC[C@H]32)s1` belongs -31.4%. The result for `Cc1cc2c(N3CCC(N(C)CCc4cnn(C)c4)CC3)ncnc2s1` reads -30.9%; that for `CN(CCc1ccccc1)Cc1c(C2CCNCC2)[nH]c2ncccc12`, 54.6%; that for `Cc1c(C)n(Cc2ccccn2)c2nc3c(c(N)c12)CCCCCC3`, 60.3%.

As for `COCC(c1cccc(C(F)(F)F)c1)N(C)C(=O)c1ccncc1` (configuration not stated), the INHIBITION was -196%. On to `CCn1cc(CNc2ccc3nccnc3c2)cn1`, for which the INHIBITION is -14.1%. To `COCC1CN(c2ncccn2)Cc2cnn(CC3CC3)c21` (configuration not stated) belongs -16.5%; to `CC(C)c1cccc(S(=O)(=O)NCCCN2CCC(O)CC2)c1`, 34.2%. For the compound `CCS(=O)(=O)N1C[C@H](c2nc(C)no2)C[C@H]2OCC[C@H]21`, the INHIBITION was -101%. The result for `Cc1cc(-c2cc(S(=O)(=O)N3C[C@H](C4CC4)[C@@H](N)C3)c(C)s2)[nH]n1` reads 62.6%; that for `COc1ccc(C(=O)NCC(c2cccn2C)N2CCCC2)cc1OC` (configuration not stated), 28%; that for `COCCCNc1ncc(-c2cccc(F)c2)c(-c2nccn2C)n1`, -138%. The result for `Cc1cccn2cc(C(=O)N3CCCN(CC4CC4)C(C(C)C)C3)nc12` (configuration not stated) reads -26.5%; that for `c1cnnc(N2CCCC2CNCc2csc(-c3ccco3)n2)c1` (configuration not stated), 41.4%. To `Cc1c(C(=O)NCC2CCS(=O)(=O)C2)cnn1-c1ccccc1` (configuration not stated) belongs -29.9%.

For `CN1CCCN(c2ccc(F)cc2CNC(=O)c2cccnc2)CC1`, the INHIBITION is on record as -51.5%. The result for `Cc1cc(CNc2ccccc2Cl)no1` reads 40.4%; that for `COCCN1CCC2(CC1)CN(C(=O)c1ccco1)CCO2`, -29.3%; that for `Cn1cnc2c1CCN(Cc1csc(-c3ccco3)n1)C2`, 51.3%. The result for `O=C(Nc1cccnc1-n1cccn1)N1CCCC(N2CCCC2)C1` (configuration not stated) reads 26.8%; that for `COCCN1CCC(CNC(=O)C2(c3cccc(Cl)c3)CC2)C1` (configuration not stated), -0.48%.

With `CC(=O)Nn1ccc2c(nnc3c(-c4ccccc4)cnn32)c1=O`, the INHIBITION is reported as -65.6%.

As for `CN(C)CCN(C)c1nc(CCc2ccccc2)nc2c1cnn2C`, the INHIBITION was found to be 51.9%.

With `CO[C@H]1CN(C(C)C)C[C@@H]1NC(=O)c1cc(COc2ccccc2)[nH]n1`, the INHIBITION is 57.2%. To `NC(=O)N1CCC2(CC1)CN(c1ccsc1)C(=O)CO2` belongs -60.1%. The result for `O=C(c1cccnc1SC/C=C/c1ccccc1)N1CCOCC(O)C1` (configuration not stated) reads 55.5%; that for `O=C1CC2(CCCCN2C(=O)c2ccco2)CN1c1cccnc1` (configuration not stated), -138%. To `Cc1ccc(CN2CCc3ncnc(OC(C)C)c3CC2)s1` belongs 0.437%.
